In the library only some 4.1% were active in any assay of this set; here they are far more common.
aSyn 5UTR inh: MLPCN primary screen, SNCA 5' untranslated region; alpha-synuclein 5'UTR reporter, inhibitor activity; inhibition, % (tested at 7.5 µM); 300,000 compounds, 0.82% hits; AID 1813; in the data active = inhibition above about 60%;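 also: H4 neuroglioblastoma cells stably carrying SNCA 5'UTR luciferase fusion; 0% = DMSO wells and 100% = positive control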
Gli-Sufu block: antagonists of Gli-Sufu signaling. Sufu-KO-LIGHT fibroblasts, Gli luciferase reporter luminescence. inhibition, % at 5 µM. 340,000 compounds, 0.74% hits. AID 588413;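 active = inhibition above about 55%, limit read from the data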;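 also: 0% = DMSO-treated cells and 100% = wells with medium but no cells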
697 NFkB inh: lowers PMA/ionomycin-induced NF-kB signal in 697 B cells. 697 B-cell NF-kB luciferase reporter, 16 h. 330,000 compounds, 0.33% hits. inhibition, % at 4 µM; in the data active = inhibition above about 35%
Mdm2 MdmX PPI: disrupts the human Mdm2-MdmX interaction; O15151+Q00987; SaOS-2 split-luciferase Mdm2/MdmX complementation, luminescence; inhibition, % at 8 µM; 330,000 compounds, 3% hits; AID 485346;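 active = inhibition of at least 50% at 8 µM in the primary screen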
Jurkat NFkB inh: inhibitors of the PMA/ionomycin-induced NF-kB reporter in Jurkat cells; PMA/ionomycin-induced NF-kB luciferase reporter, luminescence; inhibition, % at 4 µM; 330,000 compounds, 0.53% hits; in the data active = inhibition above about 50%
KLF5 inh: kruppel-like factor 5 inhibition; DLD-1 KLF5 promoter-luciferase reporter, luminescence; inhibition, % at 5 µM; 290,000 compounds, 0.23% hits; AID 1700;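 active = inhibition above a per-plate limit of that plate's mean compound inhibition plus 3 SD, cut at about 60% in these data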;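 also: 0% = DMSO wells and 100% = LY294002 at 200 µM; higher means less KLF5 promoter-driven luciferase light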
Mdm2-MdmX conf: human Mdm2/MdmX binding inhibition, confirmed. shares compounds with Mdm2 MdmX PPI. AID 489028. inhibition, % at 8 µM. 10,000 compounds, 55% hits. luminescent assay; in the data active = inhibition above about 40%
Full FLuc ctr: full-length luciferase inhibition in Mdm2/MdmX counter-screen. shares compounds with Mdm2 MdmX PPI. SaOS-2 full-length luciferase counterscreen, luminescence. inhibition, % at 8 µM. 6,200 compounds, 77% hits. AID 504607;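 active = mean inhibition at 8 µM reaching about 37%, which flags the compound as non-specific, limit read from the data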;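 also: p53-null SaOS-2 cells with luciferase driven by a doxycycline-inducible promoter; compound on cells about two nights before reading with doxycycline added after day one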
An asterisk follows results filed as active; . = no result given.

SMILES | aSyn 5UTR inh | Gli-Sufu block | 697 NFkB inh | Mdm2 MdmX PPI | Jurkat NFkB inh | KLF5 inh | Mdm2-MdmX conf | Full FLuc ctr
N/C(=N\c1nc2ccccc2o1)NC(=O)c1ccc(F)cc1 | -132 | -27 | -46 | 67* | -31 | -38 | 8 | .
Cc1onc(-c2ccccc2)c1C(O)c1ccc(F)cc1 (centres undefined) | 19 | 2 | -17 | -2 | -28 | 11 | . | .
COc1ccc(S(=O)(=O)N2CCC(N3CCN(c4ccccc4OC)CC3)CC2)cc1 | 1 | 11 | 18 | -35 | 4 | -5 | . | .
Oc1[nH]c2ccccc2c1N=Nc1ccccc1 | -123 | -32 | -107 | -96 | -87 | -62 | . | .
COc1ccc2nc(Nc3nc(CSc4nnnn4-c4ccccc4)cc(=O)[nH]3)nc(C)c2c1 | -4 | 14 | -3 | 49 | -9 | -38 | . | .
COc1ccc(OC)c(Nc2ncnc3ccc(Br)cc23)c1 | 18 | -23 | -4 | 51* | 18 | 14 | 35 | .
N/C(Cn1cncn1)=N\OC(=O)c1ccc(Cl)cc1 | 20 | 24 | 4 | 51* | -2 | -15 | -6 | .
C#CCOCCOCCOCCNc1nc(N2CCN(C(=O)[C@H](CCCCN)n3cc([C@@H](N)[C@H](C)CC)nn3)CC2)nc(N2CCN(C(=O)[C@H](CCC(=O)O)n3cc([C@@H](N)CCSC)nn3)CC2)n1 | . | 6 | 1 | 31 | 11 | . | . | .
O=C(/C=C/c1ccc(OCCCF)cc1)Nc1ccnc(-c2ccncc2)n1 | -209 | -11 | -13 | 62* | 20 | 7 | 24 | .
O=C(NC1(Cc2ccccc2)CCN(CCCc2ccccc2)C1=O)c1ccccc1 (centres undefined) | . | 10 | 2 | 64* | 10 | . | 54* | 40*
Cc1ccc(NC(=O)CSc2ccc(-c3ccccn3)nn2)cc1 | -13 | -11 | 22 | 55* | 0 | -8 | 41* | 79*
COc1ccc(-c2nnc(SCC(=O)Nc3sc4c(c3C#N)CCCC4)n2-c2ccccc2)cc1 | 34 | 21 | -17 | 78* | -2 | -28 | 0 | .
COc1ccc(C(=O)NCC(=O)Nc2ccc(-c3ccccc3)cc2)cc1 | 1 | -48 | 10 | 51* | -1 | -7 | 68* | 62*
O=C(COc1ccc(Cl)cc1)NNC(=O)c1ccccn1 | -3 | 6 | 19 | 27 | -12 | -1 | . | .
CCOc1ccccc1CNC(=O)C1CCCN(c2nnc(C)c3c(C)n(-c4ccccc4)nc23)C1 (centres undefined) | 9 | 44 | -42 | 90* | -4 | -36 | 41* | 34
CCN(CC(=O)NCc1ccc(Cl)cc1)C(=O)C1CCN(S(=O)(=O)c2ccc(OC)c(OC)c2)CC1 | 14 | -2 | -19 | 19 | -2 | . | . | .
COc1ccc(Cl)cc1NC(=O)c1nnn(CC(=O)Nc2cc(C)cc(C)c2)c1N | -9 | 2 | 3 | 94* | 7 | -15 | 57* | 55*
c1ccc(-c2csc3ncnc(NCCCN4CCOCC4)c23)cc1 | 12 | 22 | -6 | 8 | 18 | -36 | . | .
Cc1ccccc1-c1nc(CS(=O)(=O)CC(=O)N2CCOCC2)c(C)o1 | -1 | 4 | -49 | -22 | -12 | 0 | . | .
CN1/C(=C\C(=O)c2cccnc2)C(C)(C)c2ccccc21 | -7 | 5 | -31 | 24 | -26 | 20 | . | .
Cc1cc([N+](=O)[O-])cc(/C=N\NC(=O)C2COc3ccccc3O2)c1O (centres undefined) | 22 | -7 | 14 | 52* | 8 | -10 | 40* | 28
CC(C)On1c(SCC(=O)N(C)C)nc2ccccc2c1=O | -4 | 7 | -3 | -2 | -6 | -14 | . | .
NNC(=O)c1[nH]c2ccc(Cl)cc2c1-c1ccccc1 | 77* | 0 | 10 | 53* | 5 | -16 | 21 | .
COc1ccc(CNC(=O)COC(=O)CN2C(=O)NC3(CCCC3)C2=O)cc1 | . | -2 | 16 | -1 | 3 | . | . | .
N#Cc1ccc(C(=O)OCC(=O)NC(=O)NCc2ccccc2)cc1 | . | -3 | 13 | 19 | 8 | . | . | .
SMILES | aSyn 5UTR inh | Gli-Sufu block | 697 NFkB inh | Mdm2 MdmX PPI | Jurkat NFkB inh | KLF5 inh | Mdm2-MdmX conf | Full FLuc ctr
O=S(=O)(Nc1cccc2ccccc12)c1ccccc1 | 17 | 36 | -2 | -10 | -15 | -25 | . | .
NC(=O)c1ccc(NC(=O)COC(=O)c2cc3ccccc3cc2O)cc1 | . | 8 | 9 | 54* | -1 | . | -10 | .
CCc1cccc(N(C)C(N)=Nc2cccc3ccccc23)c1 | -12 | -4 | 23 | 53* | 3 | . | 35 | .
NS(=O)(=O)c1ccc(N/N=C/c2cn(-c3ccccc3)nc2-c2cccs2)c([N+](=O)[O-])c1 | -49 | 6 | -7 | 96* | -26 | -7 | 15 | .
CCN(CC)c1ncnc2ccc(Br)cc12 | 15 | 3 | -8 | 58* | -6 | -9 | 52* | 38*
CCc1cc(SC#N)cc(C)c1NC(=O)CCl | -23 | 5 | 4 | 81* | 17 | -9 | 41* | 55*
COc1ccc(-c2n[nH]c(C(F)(F)F)c2-c2cc3ccccc3o2)c(O)c1 | 11 | 14 | -13 | 81* | 13 | 5 | 43* | 47*
COc1ccc(OCC(O)CNC(C)c2ccccc2)cc1 (centres undefined) | 13 | 6 | -1 | -23 | -34 | -12 | . | .
CCCn1c(N)c(N(CCOC)C(=O)c2ccc(S(=O)(=O)N3CCOCC3)cc2)c(=O)[nH]c1=O | . | 9 | . | . | . | . | . | .
Clc1ccc2c(c1)C(N1CCNCC1)Cc1ccccc1S2 (centres undefined) | 21 | 4 | -20 | 101* | 5 | 17 | 100* | 39*
Cn1c(/C=C/c2ccc(Br)cc2)c([N+](=O)[O-])c(=O)n(C)c1=O | -199 | 3 | -22 | 84* | 11 | -13 | 52* | 24
Cc1c(C(=O)N2CCN(Cc3ccc4c(c3)OCO4)CC2)sc2ncnc(N3CCN(c4ccccc4F)CC3)c12 | -7 | 18 | -11 | 63* | 23 | 3 | 23 | .
CC1(C)CC1C(=O)Nc1ccc([N+](=O)[O-])cc1Br (centres undefined) | 28 | 1 | 11 | 22 | 3 | -17 | . | .
CSc1c(CC(=O)Nc2ccc(F)cc2)n(Cc2ccccc2)c2ccccc12 | -29 | 20 | 14 | 86* | 9 | 1 | 18 | .
COc1cc(/C=C/C(=O)OCC(=O)NCCc2ccc(F)cc2)ccc1OC(F)F | . | 3 | 11 | 3 | 5 | . | . | .
COC(=O)CCSCC(=O)N1N=C(c2ccc(Br)cc2)CC1c1cccc(OC)c1OC (centres undefined) | 10 | 6 | 10 | 9 | 1 | -9 | . | .
O=C(N/N=C/c1cccnc1)c1cc(-c2ccc(Br)cc2)nc2ccccc12 | . | -3 | 3 | 52* | 14 | 11 | 56* | 58*
